PubChem BioAssay (Tox21)
Records with an inconclusive call do not appear. Activity calls are given as the source filed them. Unless noted, calls follow the shape of the dose curve; as a rule, active = well fitted curve in the direction sought with a large enough effect in the repeat runs; inconclusive = weak or mixed curves; inactive = no such curve, though single readings can be large; an effect the other way counts as inactive or inconclusive.

Experiments:
[1] = biological target: Nuclear receptor subfamily 1 group I member 3 (Homo sapiens) (UniProt Q14994); assay: qHTS assay to identify small molecule antagonists of the constitutive androstane receptor (CAR) signaling pathway (AID 1224838);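 also: HepG2 cells stably expressing hCAR with CYP2B6 luciferase reporter stimulated by CITCO; nearly all actives have a fitted effect of over 40% in size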
Procedure, shortened: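 HepG2-CYP2B6-hCAR cells; 4 h pre-incubation; cpd (15 conc) + CITCO 50 nM final; 24 h, 37 C/5% CO2; ONE-Glo, luminescence.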

[2] = qHTS assay to identify small molecule antagonists of the estrogen related receptor signaling pathway with the pleiotropic PPARgamma coactivator (PGC) from Tox21 10K library - cell viability counter screen (AID 1224840; active = well fitted cell-killing curve with a large enough effect in the repeat runs, not every such curve was filed as active; also: nearly all actives have a fitted effect of over 40% in size)
Procedure, shortened: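 PGC/ERR cells, 2,000/well; 6 h pre-incubation 37 C/5% CO2; cpd in DMSO via pin tool; 17.5 h 37 C; CellTiter-Fluor, 30 min; fluorescence.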

[3] = qHTS assay to identify small molecule agonists of the estrogen related receptor signaling pathway with the pleiotropic PPARgamma coactivator (PGC) from Tox21 10K library (AID 1224842); also: nearly all actives have a fitted effect of over 15% in size; also: potency is read from the fitted curve at half-maximal effect
Procedure, shortened: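 PGC/ERR reporter cells (NTP line) were seeded 2,000 per well, rested 6 h at 37 C/5% CO2, then pin-dosed with compounds in DMSO for 18 h at 37 C; luciferase read by One-Glo luminescence after 30 min at room temperature.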

[4] = biological target: Thyrotropin receptor (Homo sapiens) (UniProt P16473); assay: qHTS assay to identify small molecule agonists of the thyroid stimulating hormone receptor (TSHR) signaling pathway (AID 1224843; calls by dose curve; also: nearly all actives have a fitted effect of over 45% in size)
Procedure, shortened: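 TSHR-expressing HEK293 cells (800 per well) were exposed to compounds for 30 min at room temperature. cAMP was then detected by HTRF competition with cAMP-d2 and anti-cAMP cryptate, read after 1 h at room temperature. Fifteen concentrations, triplicate.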

[5] = qHTS assay to identify small molecule agonists of the hypoxia (HIF-1) signaling pathway - cell viability counter screen (AID 1224844; calls by dose curve; also: nearly all actives have a fitted effect of over 50% in size; also: potency is read from the fitted curve at half-maximal effect)
Procedure, shortened: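 ME-180 HRE-bla cells, 2,000/well, 0.5% dialyzed FBS; 5 hr settle, 17 hr compound at 37C/5% CO2; CCF4-AM reporter read first, then CellTiter-Glo luminescence after 30 min RT.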

[6] = qHTS assay to identify small molecule agonists of H2AX (AID 1224845; active = well fitted activation curve with a large enough effect in the signal ratio in the repeat runs, not every such curve was filed as active; the % refers to the signal ratio; also: potency is read from the fitted curve at half-maximal effect)
Procedure, shortened: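 Wild-type CHO-K1 cells plated overnight, then exposed 3 hr at 37C to compounds at 15 concentrations (0.76% DMSO). Lysed, then HTRF anti-pH2AX(S139)-cryptate/anti-H2AX-d2 detection after 24 hr at room temperature; emissions 665 and 620 nm.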

[7] = qHTS assay to identify small molecule agonists of the hypoxia (HIF-1) signaling pathway (AID 1224846; active = well fitted activation curve with a large enough effect in the signal ratio in the repeat runs, not every such curve was filed as active; the % refers to the signal ratio; also: potency is read from the fitted curve at half-maximal effect)
Procedure, shortened: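 Cell line: CellSensor HRE-bla ME-180; 2,000 cells/well; 0.5% dialyzed FBS; 5 h preincubation; DMSO compound pin transfer; 17 h, 37C, 5% CO2; CCF4-AM added; bla FRET signal scored for activation.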

[8] = qHTS assay to identify small molecule agonists of H2AX - cell viability counter screen (AID 1224847; calls by dose curve; also: nearly all actives have a fitted effect of over 30% in size; also: potency is read from the fitted curve at half-maximal effect; as to activity change, negative = cytotoxicity: top concentration of the series differs between compounds)
Procedure, shortened: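 Compounds tested at 15 concentrations were incubated 3 hr at 37C with wild-type CHO-K1 cells; cellular ATP-based luminescence (CellTiter-Glo) indicated viability.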

[9] = qHTS assay to identify small molecule agonists of the estrogen related receptor (ERR) signaling pathway from Tox21 library (AID 1224849; calls by dose curve; also: nearly all actives have a fitted effect of over 15% in size); settings: ERR reporter cell line, ONE-Glo luciferase, 18 h; at 92.4 µM (top of the series) unless noted
Procedure, shortened: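 ERR cells, 6 h pre-incubation 37 C/5% CO2; cpd in DMSO pinned; 18 h 37 C; ONE-Glo added, 30 min RT; luminescence read. Agonist mode, qHTS.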

[10] = qHTS RealTime-Glo MT Cell Viability Assay in HEK293 cells - 32 hour (AID 1224868); also: nearly all actives have a fitted effect of over 50% in size; also: potency is read from the fitted curve at half-maximal effect; as to activity change, negative = cytotoxic: top concentration of the series differs between compounds
Procedure, shortened: (§1)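 HEK293 cells seeded with NanoLuc/prosubstrate reagent, rested 5 h at 37 C, then dosed and kept at 37 C up to 40 h. Nonlytic real-time luminescence from viable cells read at 0, 8, 16, 24, 32 and 40 h.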

[11] = A CellTox Green Cytotoxicity Assay to monitor cytotoxicity in HEK293 cells - 0 hour (AID 1224869); also: nearly all actives have a fitted effect of over 50% in size
Procedure, shortened: (§2)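 Nonlytic real-time cytotoxicity: HEK293 + CellTox Green reagent plated, 5 h preincubation, pintool compound addition (23 nL in DMSO), 37 C for 40 h, fluorescence measured at successive time points.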

[12] = qHTS RealTime-Glo MT Cell Viability Assay in HepG2 cells - 40 hour (AID 1224870); also: nearly all actives have a fitted effect of over 50% in size; also: potency is read from the fitted curve at half-maximal effect
Procedure, shortened: (§3)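 HepG2 cells mixed with RealTime-Glo MT reagents (NanoLuc plus cell-permeant prosubstrate) were seeded at 600 cells/well, incubated 5 h at 37 C/5% CO2, then pinned with compounds in DMSO; nonlytic luminescence tracked viability during 40 h treatment.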

[13] = qHTS RealTime-Glo MT Cell Viability Assay in HEK293 cells - 16 hour (AID 1224872); also: nearly all actives have a fitted effect of over 50% in size; also: potency is read from the fitted curve at half-maximal effect; as to activity change, negative = cytotoxicity: top concentration of the series differs between compounds
Procedure, shortened: as §1

[14] = qHTS RealTime-Glo MT Cell Viability Assay in HepG2 cells - 8 hour (AID 1224873); also: nearly all actives have a fitted effect of over 55% in size
Procedure, shortened: as §3

[15] = qHTS RealTime-Glo MT Cell Viability Assay in HEK293 cells - 40 hour (AID 1224874); settings: RealTime-Glo luminescence; max response: active compounds read low; also: nearly all actives have a fitted effect of over 50% in size; also: potency is read from the fitted curve at half-maximal effect
Procedure, shortened: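 Cells were seeded together with NanoLuc luciferase and a prosubstrate that viable cells reduce to a luciferase substrate. After a 5 h incubation at 37 C/5% CO2, compounds were added and luminescence was measured repeatedly during 40 h of treatment.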

[16] = qHTS RealTime-Glo MT Cell Viability Assay in HepG2 cells - 24 hour (AID 1224867); also: nearly all actives have a fitted effect of over 50% in size; also: potency is read from the fitted curve at half-maximal effect
Procedure, shortened: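 HepG2 cells (600/well) were dispensed with RealTime-Glo reagents, incubated 5 h at 37 °C, then treated with compounds in DMSO for up to 40 h. Nonlytic NanoLuc luminescence reflecting viable cells was read at each stated time point.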

[17] = A CellTox Green Cytotoxicity Assay to monitor cytotoxicity in HEK293 cells - 40 hour (AID 1224871); also: nearly all actives have a fitted effect of over 45% in size
Procedure, shortened: as §2

[18] = biological target: Nuclear receptor subfamily 1 group I member 3 (Homo sapiens) (UniProt Q14994); assay: qHTS assay to identify small molecule agonists of the constitutive androstane receptor (CAR) signaling pathway (AID 1224839);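 also: HepG2 cells stably carrying human CAR and a CYP2B6 luciferase reporter; nearly all actives have a fitted effect of over 15% in size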
Procedure, shortened: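 Compounds tested at 15 concentrations on HepG2 cells stably harbouring hCAR and CYP2B6-2.2kb reporter constructs, co-treated with PK11195 (0.75 uM final), 24 h at 37 C; luminescent reporter signal quantified.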

[19] = qHTS assay to identify small molecule antagonists of the estrogen related receptor signaling pathway with the pleiotropic PPARgamma coactivator (PGC) from Tox21 10K library (AID 1224841; call rule not given here; also: potency is read from the fitted curve at half-maximal effect)
Procedure, shortened: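 PGC/ERR cell line, 2,000 cells/well; 6 h pre-incubation 37 C/5% CO2; compounds (DMSO) pinned in; 18 h, 37 C; One-Glo, 30 min RT; luminescence.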

[20] = qHTS assay to identify small molecule antagonists of the estrogen related receptor (ERR) signaling pathway from Tox21 library (AID 1224848); also: nearly all actives have a fitted effect of over 50% in size; also: potency is read from the fitted curve at half-maximal effect
Procedure, shortened: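 Cells: ERR line, 2,000/well; 6 h preincubation 37 C/5% CO2. Cpd in DMSO via pin tool; 18 h, 37 C. ONE-Glo, 30 min RT, luminescence.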
% is scaled to controls: 0 for no effect and ±100 for the full control effect.

Thyrotropin receptor (Homo sapiens), sequence (P16473 whole entry, looked up): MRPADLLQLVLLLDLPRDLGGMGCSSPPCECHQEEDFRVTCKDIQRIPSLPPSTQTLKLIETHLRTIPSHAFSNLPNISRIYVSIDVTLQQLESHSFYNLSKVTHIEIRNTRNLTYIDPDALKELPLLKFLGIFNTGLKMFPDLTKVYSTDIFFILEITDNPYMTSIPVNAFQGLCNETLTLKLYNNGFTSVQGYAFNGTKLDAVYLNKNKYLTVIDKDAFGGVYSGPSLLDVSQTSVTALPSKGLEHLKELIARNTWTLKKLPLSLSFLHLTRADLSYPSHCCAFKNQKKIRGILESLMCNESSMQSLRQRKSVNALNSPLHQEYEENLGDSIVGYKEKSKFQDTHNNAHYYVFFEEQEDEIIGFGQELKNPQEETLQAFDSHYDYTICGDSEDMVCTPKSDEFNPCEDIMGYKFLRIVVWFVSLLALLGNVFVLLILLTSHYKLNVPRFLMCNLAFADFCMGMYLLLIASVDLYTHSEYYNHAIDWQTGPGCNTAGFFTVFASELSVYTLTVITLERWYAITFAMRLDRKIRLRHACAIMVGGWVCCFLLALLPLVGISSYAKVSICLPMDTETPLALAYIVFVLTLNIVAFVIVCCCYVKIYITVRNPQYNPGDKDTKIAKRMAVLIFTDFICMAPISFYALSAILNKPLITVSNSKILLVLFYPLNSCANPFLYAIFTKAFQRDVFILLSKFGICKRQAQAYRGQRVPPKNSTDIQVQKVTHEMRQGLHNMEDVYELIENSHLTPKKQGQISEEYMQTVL
Nuclear receptor subfamily 1 group I member 3 (Homo sapiens), sequence (Q14994 whole entry, looked up): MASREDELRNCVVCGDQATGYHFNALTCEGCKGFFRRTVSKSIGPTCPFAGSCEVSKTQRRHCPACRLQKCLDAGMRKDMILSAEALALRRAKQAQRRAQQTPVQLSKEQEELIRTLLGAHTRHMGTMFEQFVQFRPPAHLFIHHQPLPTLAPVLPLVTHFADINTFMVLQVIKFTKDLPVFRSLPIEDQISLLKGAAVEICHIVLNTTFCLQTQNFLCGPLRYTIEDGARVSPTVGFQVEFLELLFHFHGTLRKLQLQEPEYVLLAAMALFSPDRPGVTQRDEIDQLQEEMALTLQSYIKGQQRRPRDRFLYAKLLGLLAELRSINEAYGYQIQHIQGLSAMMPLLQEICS

CCN(CC)c1ccc(C=O)c(O)c1
inactive: Potency [1] | Potency [2] | Potency [3] | Potency [4] | Potency [5] | Potency [6] | Potency [7] | Potency [8] | activity change, positive = activation [9] -16.4% | Potency [10] | Potency [11] | Potency [12] | Potency [13] | Potency [14] | max response [15] -15%

COc1cc2ncnc(Nc3cccc(Cl)c3)c2cc1OC
inactive: viability change, negative = cytotoxic [2] -14.4% [at 19 µM] | activation [4] -0.89% [at 19 µM] | activity change, negative = cytotoxicity [5] -10.3% [at 15.8 µM] | activation (H2AX phosphorylation) [6] 1.29% [at 31.6 µM] | activation [7] 0.103% [at 15.8 µM] | activity change, negative = cytotoxicity [8] 1.51% [at 31.6 µM] | activity change, negative = cytotoxicity [16] -0.467% [at 15.8 µM] | activity change, negative = cytotoxic [10] 0.667% [at 15.8 µM] | cytotoxicity [11] -7.5% [at 15.8 µM] | activity change, negative = cytotoxic [12] 25.7% [at 15.8 µM] | activity change, negative = cytotoxicity [13] -3.69% [at 15.8 µM] | viability change, negative = cytotoxic [14] -19.1% [at 15.8 µM] | max response [15] -0.219%

CCN(CC)c1ccc(C=O)cc1
inactive: Potency [1] | Potency [2] | Potency [4] | Potency [5] | Potency [6] | Potency [8] | Potency [16] | Potency [11] | Potency [12] | Potency [17] | Potency [14]

O=C(NCc1ncc(C(F)(F)F)cc1Cl)c1c(Cl)cccc1Cl
inactive: Potency [18] | Potency [5] | Potency [6] | Potency [8] | Potency [16] | Potency [12]
active: Potency [7] 15.5 µM | Potency [10] 21.9 µM | Potency [15] 19.5 µM

CCCC(=O)c1cc(O)c(O)cc1O
inactive: Potency [18] | Potency [7] | Potency [16] | Potency [10] | Potency [11] | Potency [12] | Potency [17] | Potency [13] | Potency [14] | max response [15] 1.65%
active: Potency [19] 61.1 µM

CC(=O)Nc1ccc(N=Nc2cc(C)ccc2O)cc1
inactive: Potency [1] | Potency [5] | Potency [6] | Potency [20] | Potency [16] | Potency [10] | Potency [11] | Potency [12] | Potency [17] | Potency [13] | Potency [14] | max response [15] -19.1%
active: Potency [3] 4.33 µM | activity change, positive = activation [9] 169%

Cc1c(Cl)c(=O)oc2cc(O)ccc12
active: Potency [10] 43.6 µM | Potency [13] 49 µM | Potency [15] 43.6 µM
inactive: Potency [1] | Potency [4] | Potency [5] | Potency [8] | Potency [16] | Potency [12] | Potency [14]

N#CCCOCCC#N
inactive: Potency [1] | Potency [2] | Potency [3] | Potency [5] | Potency [6] | Potency [7] | Potency [8] | Potency [20] | activity change, positive = activation [9] 1.08% | Potency [16] | Potency [10] | Potency [17] | Potency [13] | max response [15] 2.28%

CSc1ccc(O)cc1C
active: Potency [6] 113 µM
inactive: Potency [1] | Potency [2] | Potency [19] | Potency [3] | Potency [8] | Potency [20] | activity change, positive = activation [9] -0.368% | Potency [16] | Potency [11] | Potency [12] | Potency [17] | Potency [13] | Potency [14]

CC1(C)[C@H](C(=O)OCc2cccc(Oc3ccccc3)c2)[C@@H]1C=C(Cl)Cl
inactive: Potency [18] | Potency [2] | Potency [4] | Potency [5] | Potency [6] | Potency [8] | Potency [16] | Potency [10] | Potency [11] | Potency [12] | Potency [17] | Potency [13] | Potency [14] | max response [15] 4.05%

C=C(C)CCO
inactive: Potency [2] | Potency [4] | Potency [5] | Potency [6] | Potency [7] | Potency [8] | Potency [10] | Potency [12] | Potency [17] | Potency [13] | Potency [14] | max response [15] 1.14%

O=C(Nc1ccc([N+](=O)[O-])cc1)Nc1ccc([N+](=O)[O-])cc1 (tested in a mixture with another compound)
inactive: Potency [2] | Potency [4] | Potency [5] | Potency [6] | Potency [7] | Potency [12] | Potency [17] | Potency [14]
active: Potency [8] 17.5 µM | Potency [10] 4.77 µM | Potency [15] 4.77 µM

C/C=C/C(=O)OCC(C)C
inactive: Potency [2] | Potency [4] | Potency [5] | Potency [6] | Potency [7] | Potency [8] | Potency [16] | Potency [10] | Potency [12] | Potency [17] | Potency [13] | Potency [14] | max response [15] 5.85%

c1ccc(C[P+](c2ccccc2)(c2ccccc2)c2ccccc2)cc1
inactive: Potency [18] | Potency [3] | Potency [5] | Potency [6] | activity change, positive = activation [9] -56.8% | Potency [16] | Potency [11] | Potency [12] | Potency [14]
active: Potency [19] 3.44 µM | Potency [8] 101 µM | Potency [20] 1.72 µM | Potency [10] 1.55 µM | Potency [15] 1.38 µM

CCCCCCCCCC[N+](C)(CCCCCCCCCC)CCC[Si](OC)(OC)OC
active: Potency [5] 54.9 µM | Potency [8] 50.5 µM | Potency [16] 43.6 µM | Potency [10] 27.5 µM | Potency [12] 43.6 µM | Potency [13] 27.5 µM | Potency [15] 27.5 µM
inactive: Potency [1] | Potency [18] | Potency [6] | Potency [11]
